Only some compounds are listed: those with a hit (about 19% of all), similar ones and a draw of the others.
IL1B secr inh – inflammasome signaling inhibition, IL-1 beta readout | hit rate 4.7% among 360,000 | THP-1 LPS/ATP IL-1B secretion, AlphaLISA, 16 h; stronger effect = lower value | activity change, % at 57.5 µM; in the data active = activity change below about -50%; inconclusive = mostly about -30% to -49%
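Secreted IL-1B measured by AlphaLISA bead assay after 16 h compound exposure of THP-1 cells; compounds (final up to 57.5 uM) added 1 h before LPS (250 ng/mL) and ATP (1.25 mM) stimulation; lower signal means less secretion.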
DT40 TDP1 CPT – growth inhibition of DT40 Tdp1-/-;hTDP1 cells with camptothecin (screen for TDP1 inhibitors) | chicken DT40 Tdp1-/-;hTDP1 cells + 20 nM CPT, ATP luminescence, 48 h | Potency, µM (highest dose often 46.2 µM), inactives show at the top dose activity change, negative = growth inhibition, actives largely listed as inhibitors | hit rate 12% among 420,000 | AID 686979; note: potency is the fitted concentration of half-maximal effect; nearly all actives have a fitted effect of over 55% in size
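Cell growth measured by CellTiter-Glo luminescence after a minimum 48 h, 37 C compound exposure with 20 nM CPT in Tdp1-knockout DT40 cells stably expressing hTDP1, seeded 400/well; qHTS titration format.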
HT1080NT lethal – kills 2HG-producing HT-1080-NT fibrosarcoma cells | HT-1080-NT fibrosarcoma viability, CellTiter-Glo ATP luminescence, 48 h | Potency, µM (titrated, usually from 46.1 µM), without a hit: at the top dose activity, negative = less viability, hits mostly cytotoxic | hit rate 1.6% among 360,000;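 note: NT is the 2HG producing partner of a matched IDH1 knockdown line; potency is the fitted concentration of half-maximal effect; 0% = DMSO-treated cells and -100% = media-only wells without cells; nearly all actives have a fitted effect of over 55% in size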
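Viability by CellTiter-Glo luminescence after 48 h compound exposure at 37C of HT-1080-NT cells (750/well, RPMI, 5% FBS). % activity scaled between DMSO wells and medium-only wells, then curve-fitted and categorized by curve class.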
TDP1 cell noCPT – qHTS for Inhibitors of human tyrosyl-DNA phosphodiesterase 1 (TDP1): qHTS in cells in absence of CPT | DT40 Tdp1-/- hTDP1 cells, no CPT, ATP luminescence, 48 h | Potency, µM (doses to about 46.2 µM), for the others: top-dose activity change, negative = growth inhibition, hits mostly inhibitors | hit rate 15% among 420,000; note: potency is the fitted concentration of half-maximal effect; nearly all actives have a fitted effect of over 55% in size
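Camptothecin absent (DMSO only). Human TDP1-complemented DT40 knockout cells, 400 cells/well, 37 °C for minimum 48 hr; ATP measured via CellTiter-Glo, 30 min dark incubation, luminescence.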
HT1080 IDH1KD tx – HT-1080 IDH1 knockdown cell toxicity (counter line). HT-1080 IDH1 knockdown viability, ATP luminescence, 48 h. Potency, µM (titrated, usually from 46.1 µM), for the others: at the highest dose activity, negative = toxicity, most hits filed as cytotoxic. hit rate 2% among 360,000;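 note: potency is the fitted concentration of half-maximal effect; 0% = DMSO wells and -100% = cell-free medium wells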
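Using the IDH1-knockdown HT-1080 line run in the same batch and compound series as the NT line, viability after 48 h at 37 °C was determined by CellTiter-Glo luminescence and expressed as % activity.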
Numbers without * were called inactive; i = inactive; u = inconclusive; x = not tested or not shown; [ ] = another dose, or the depositor's remark. Unless noted, calls come from the whole dose curve; as a rule, active = well fitted curve in the direction sought with a large enough effect; inconclusive = small, poorly fitted or top-dose-only effect, or another doubt; inactive = no such curve, though single readings can be large; an effect the other way counts as inactive or inconclusive. Unless noted, % is set by controls: 0 for no effect and ±100 for the full control effect.

SMILES | IL1B secr inh | DT40 TDP1 CPT | HT1080NT lethal | TDP1 cell noCPT | HT1080 IDH1KD tx
CC(C)C(c1nnnn1Cc1ccco1)N1CCN(c2cccc(Cl)c2)CC1 (stereo not given) | -23 | u | 0% | u | -27%
O=C(Nc1ccc(F)cc1)N1CCCN(c2nccc(C(F)(F)F)n2)CC1 | -26 | -28% | -20% | u | -4%
COc1cc(C=O)ccc1OCCSc1ccc(Cl)cc1 | -2 | -13% | 6% | -14% | -18%
O=C(NCc1ccc2c(c1)OCO2)c1ccc(S(=O)(=O)N2CCCCC2)cc1 | -13 | -13% | -1% | -1% | -9%
NC(=NCCc1c[nH]c2ccccc12)NS(=O)(=O)c1ccc(F)cc1 | -24 | u | -4% | u | -16%
COc1ccc(NC(=O)c2cc(-c3ccccc3)nc3c2cnn3C(C)C)cc1 | -70* | u | -1% | u | -17%
CCOC(=O)c1c(NC(=O)CSc2cccc[n+]2[O-])sc(C(=O)Nc2ccccc2)c1C | u | u | -13% | 18µM* | -4%
CSc1ccc(CN2CCC2(C)C(=O)NCc2ccc3c(c2)OCO3)cc1 (stereo not given) | 4 | 15µM* | -1% | u | -13%
CCOc1cc(/C=N/O)ccc1OCC(=O)Nc1cccc(C)c1 | -3 | u | 10% | u | 25%
O=C(N/N=C/c1cc([N+](=O)[O-])ccc1O)c1cc(-c2ccccc2)nc2ccccc12 | 11 | 5.8µM* | u | 5.8µM* | 4.1µM*
Cc1[nH]n(-c2nc(-c3cccc([N+](=O)[O-])c3)cs2)c(=O)c1C | 4 | u | 1% | 21µM* | 8%
CN1CC[C@@]2(CCCN(C(=O)c3cccn3C)C2)C1 | x | -17% | x | 1% | x
Cc1nc(N/N=C/c2cccc([N+](=O)[O-])c2)cc(N2CCCCC2)n1 | 26 | u | -1% | 13µM* | 10%
CCNC(=O)C1CCCN(C(=O)c2cnc3ccccc3n2)CC1 (stereo not given) | 0 | 12% | 16% | -7% | 22%
Cc1ccc(C(=O)N2CCN=C2SCc2ccc([N+](=O)[O-])cc2)cc1 | u | u | -5% | 15µM* | -13%
CC(=O)N1c2ccc(S(=O)(=O)NCC3CCC(C(=O)Nc4cc(C)ccc4C)CC3)cc2CC1C (stereo not given) | x | 23µM* | x | 18µM* | x
Cc1ccc(S(=O)(=O)N2CCN(C(=O)c3cc(S(=O)(=O)N(C)C)ccc3N3CCCC3)CC2)c(C)c1 | -1 | u | 0% | 16µM* | -6%
COc1ccc(C(=O)NNC(=O)CSc2nnc(-c3cccnc3)n2C)cc1 | 0 | 5% | 0% | 6% | -1%
COc1ccc(Nc2ncnc3scc(-c4ccc(OC)cc4)c23)cc1 | 0 | 2.9µM* | u | 4.6µM* | u
COc1ccccc1CN1CCCC2(CCN(S(C)(=O)=O)CC2)C1 | x | 12% | x | -6% | x
O=C(Cn1cnc2c(cnn2-c2ccccc2)c1=O)Nc1cc(S(=O)(=O)N2CCOCC2)ccc1Cl | 14 | u | -5% | 23µM* | -5%
CC(C)(C)c1ccccc1OCCOCCN1CCCCCC1 | -62* | u | -14% | 15µM* | u
COc1cccc(OCc2cc(C(=O)N3CCN(C4CCCC4)CC3)no2)c1 | i | -7% | -8% | -12% | -4%
COc1ccc(CC(N)c2csc(Nc3ncccn3)n2)cc1 (stereo not given) | -29 | 4.6µM* | -30% | 6.5µM* | u
Fc1ccccc1Cc1noc(CN2CCC(OCc3cccnc3)CC2)n1 | 8 | u | 0% | 23µM* | 0%
SMILES | IL1B secr inh | DT40 TDP1 CPT | HT1080NT lethal | TDP1 cell noCPT | HT1080 IDH1KD tx
CCn1c(=O)c(C(=O)NCCc2ccc(OC)c(OC)c2)c(O)c2ccccc21 | 11 | 16µM* | -7% | 21µM* | 0%
CCN1CCN(CCCNC(=O)c2cc3c(s2)-c2c(C)cccc2OC3)CC1 | x | 4.6µM* | x | 5.8µM* | x
COc1ccc(-c2cc(C(=O)Nc3sc4c(c3C#N)CCCC4)no2)cc1OC | x | 0% | x | -8% | x
O=C(Nc1ccccc1)N1CCCC2(CCN(C(=O)c3cccc(F)c3)CC2)C1 | x | 0% | x | -8% | x
COc1ccc(N2CCN(S(=O)(=O)CCNC(=O)c3ccc(C(F)(F)F)cc3)CC2)cc1 | x | -20% | x | -25% | x
CCc1cccc(CC)c1NC(=O)C(CC)n1nc(C)n2c(cc3cc(C)ccc32)c1=O (stereo not given) | x | u | x | 21µM* | x
Cc1noc(NC(=O)c2cccc(Cl)c2Cl)c1C#N | 19 | u | -6% | u | -16%
O=C(Nc1cc(Cl)ccc1N1CCOCC1)c1ccc2c(c1)OCCO2 | -71* | u | 0% | -16% | 0%
COc1ccc(/C=N/NC(=O)C2C(=O)NCC2c2ccccc2)c(OC)c1 (stereo not given) | 30 | -8% | -9% | -13% | -12%
Cc1c(Cl)cccc1NC(=S)Nc1ccc(S(=O)(=O)Nc2ncccn2)cc1 | -5 | -17% | 10% | -13% | -2%
COc1cc(/C=C/c2cc[n+](C)c3ccccc23)cc(OC)c1OC | x | -14% | x | -9% | x
Cc1ccccc1-c1ocnc1C(=O)Nc1ccccc1NC(=O)c1ccccn1 | -3 | u | 3.7µM* | u | u
CCOC(=O)C1=C(N)Oc2ccc3ccccc3c2C1c1cccc(O)c1 (stereo not given) | -13 | -23% | -4% | u | -16%
CCOc1ccc(N=C(/C(C(=O)C(=O)N2CCOCC2)=C(\O)c2ccccc2)c2ccccc2)cc1 | 11 | 4% | 2% | 0% | 0%
CC(C)(C)OC(=O)N1CCN(C(=O)c2[nH]cnc2C(=O)Nc2ccc(Cl)cc2)CC1 | -52* | u | 20% | u | 16%
Cc1cccn2c(=O)c3cc(C(=O)NCCCN4CCCC4=O)n(C)c3nc12 | -77* | -21% | -3% | u | 5%[9.24 µM]
COc1cccc(OC(=O)CSc2nnc(-c3cccs3)o2)c1 | x | 8% | x | 4% | x
NNC(=O)Cc1cccc2ccc(Cl)cc12 | 10 | -25% | -12% | -10% | -20%
Cc1cc2c(c(=O)o1)C(c1cccs1)C(C#N)=C(N)O2 (stereo not given) | -63* | 23µM* | -1% | 18µM* | -2%
